Inconclusive results are not listed. Calls of active or inactive are those of the source. The call rests on the fitted dose curve; in most records, active means well fitted inhibition curve with a large enough effect in the polarisation, with a control signal flat (not every such curve was filed as active); inconclusive means small, poorly fitted or top-dose-only effect, or effect the other way, or a change in a side signal; inactive means no such curve, though single readings can be large or run the other way; the % refers to the polarisation.
Target: Menin (Homo sapiens) (UniProt O00255)
Sequence (O00255 whole entry, looked up): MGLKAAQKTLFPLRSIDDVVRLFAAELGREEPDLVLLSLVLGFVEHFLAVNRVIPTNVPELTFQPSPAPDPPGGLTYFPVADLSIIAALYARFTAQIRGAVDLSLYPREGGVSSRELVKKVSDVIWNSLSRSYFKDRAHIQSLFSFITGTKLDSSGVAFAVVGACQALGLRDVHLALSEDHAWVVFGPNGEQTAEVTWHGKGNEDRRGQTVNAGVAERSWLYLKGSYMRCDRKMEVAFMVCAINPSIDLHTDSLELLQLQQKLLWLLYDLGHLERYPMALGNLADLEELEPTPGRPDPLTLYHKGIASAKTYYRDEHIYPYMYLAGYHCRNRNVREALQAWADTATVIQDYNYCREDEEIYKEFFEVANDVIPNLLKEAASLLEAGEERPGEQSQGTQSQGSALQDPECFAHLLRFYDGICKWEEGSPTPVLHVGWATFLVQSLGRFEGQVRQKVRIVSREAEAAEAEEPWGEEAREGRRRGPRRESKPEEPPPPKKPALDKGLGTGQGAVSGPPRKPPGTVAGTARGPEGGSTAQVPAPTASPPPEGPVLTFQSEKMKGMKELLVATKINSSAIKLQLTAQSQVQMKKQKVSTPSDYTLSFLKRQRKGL
Experiment: Confirmation of Inhibitors Targeting the Menin-MLL Interaction in MLL Related Leukemias: Competition With Fluorescein Labeled MLL-derived Peptide
Conditions: Fluorescence polarization, fluorescein-MLL peptide displacement from menin; series mostly up to 100 µM; activity change, negative = inhibition: at the top concentration
On the % scale 0 is the no-effect control and ±100 the full control effect.

Activity change, negative = inhibition, inactive:
O=C(CC(=O)c1ccccc1)Nc1cc(C(F)(F)F)ccc1Cl 2.38%
Cc1ccc(NC(=O)C(C)N2C(=O)c3ccccc3C2=O)c(C)c1 (centres undefined) 3.78%
Cc1ccc(-c2cc(C(=O)Nc3cc(C)ccc3O)no2)cc1 -2.22%
O=C(Nc1nccs1)C(Br)C(Br)c1ccccc1 (centres undefined) 0.0812% [at 288 µM]
CC(=O)c1cccc(OCC(O)CNCC2COc3ccccc3O2)c1 (centres undefined) 0.566%
COc1ccc(CN2CCN(C(C)C(=O)N(C)Cc3cccc(F)c3)CC2)cc1OC (centres undefined) -2.91%
Cc1cnc(NC(=O)C2C(=O)c3ccccc3S(=O)(=O)N2C)s1 (centres undefined) 6.66% [at 288 µM]
COc1ccccc1NS(=O)(=O)c1cc(NC(=O)Nc2cccc(C)c2)ccc1N1CCCCC1 -1.07%
O=[N+]([O-])c1ccc(S(=O)(=O)c2ccccc2)nc1 0.487% [at 288 µM]
CCN1CCN(CC(=O)Nc2ccc(C(C)=O)cc2)CC1 -17.2%
O=C(Cn1nc(-c2ccccc2)ccc1=O)N1CCCCC1 2.68% [at 288 µM]
NC(=O)c1ccc(NC(=O)c2cncn2-c2ccccc2)cc1 1.21%
CC(=O)O[C@H]1CSC[C@H]1NC(=O)c1ccccc1 -0.821%
Cc1ccc(-c2csc(NC(=O)c3ccc(S(=O)(=O)N4CCc5ccccc54)cc3)n2)cc1 -0.485%
COCC(=O)Nc1cccc2ccccc12 -12.3%
COc1ccc(N(CC(=O)NC2CC3CCC2C3)S(=O)(=O)c2ccc(C)cc2)cc1OC (centres undefined) 8.09%
CCCOc1ccc(C(=O)NNC(=S)NC(=O)c2cc(-c3ccc(Cl)cc3)nc3ccccc23)cc1 -3.33% [at 288 µM]
COc1ccc(NC2=C(NCCO)C(=O)c3ccccc3C2=O)cc1 3.49% [at 288 µM]
O=C(Cn1c(=O)c2c3c(sc2n(Cc2ccccc2)c1=O)CCCC3)NCCO 2.27% [at 288 µM]
O=C(NC(=S)N1CCCc2ccccc21)c1ccc([N+](=O)[O-])cc1 -11.5%
NC(=O)c1cc2ccccc2o/c1=N/NC(=O)c1cccc(F)c1 -12.4%
Cc1nc(N2CCN(C)CC2)c2c3c(sc2n1)CCCC3 -3.53%
CCCCn1c(SCC(=O)NCc2ccc(OC)c(C(=O)O)c2)nc2cc(S(N)(=O)=O)ccc21 -8.37% [at 288 µM]
CCCC(=O)NC(c1ccccc1Cl)c1ccc2cccnc2c1O (centres undefined) -1.78%
O=c1oc2c(O)c(O)cc3c(=O)oc4c(O)c(O)cc1c4c23 -10.6%
COc1ccc2nc(NC(=O)CSc3nnc(N)s3)sc2c1 1.97%
C=CCN(CC=C)S(=O)(=O)c1ccc(NC(=S)NC(=O)/C=C/c2cccc3ccccc23)cc1 -6.4%
COc1ccc(CCNCc2cc(C)n(-c3ccc(OC)cc3)c2C)cc1 -0.328%
Cc1cc2ccccc2nc1SCC(=O)Nc1nc(-c2ccccc2)cs1 17.8% [at 288 µM]
Cc1ccc(C(=O)Sc2cccccc2=O)cc1 0.406% [at 288 µM]
O=C(c1cc(F)c(F)cc1Cl)N1CCN(c2ncccn2)CC1 -2.83%
c1ccc2c(c1)NCC1CCCN21 (centres undefined) -3.78%
CC(=O)N1CCCc2cc(S(=O)(=O)N3CCCC(C(=O)N4CCN(c5ccccc5)CC4)C3)ccc21 (centres undefined) 1.86%
CN(C)CCc1c[nH]c2ccc(CC3COC(=O)N3)cc12 (centres undefined) 0% [at 288 µM]
